“And” between values parts separate entries of the source, which are not always exact repeats. Equal values may be shown once. Screen size: about 5,500 compounds; about 2,000 (36%) were called active. About 18% were inconclusive and are not listed. No stated cut-off is given here; in the data, active means normalized growth mostly below about 0.91 (no sharp cut-off); inconclusive means no clear call, values can overlap the other calls; inactive means mostly above about 0.92. The list shows a part of the results.
Assay: chemical genetic growth profiling, strain panel (AID 1159580);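 further: tested at 20 µM; growth read once vehicle control cultures reached saturation at 30 °C; 1 = growth at the plate median or of vehicle wells; lower values mean less growth of the strain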
Settings: S. cerevisiae deletion strains, growth OD

Measured: normalized growth

O=[N+]([O-])O[C@H]1CO[C@H]2[C@@H]1OC[C@H]2O[N+](=O)[O-]
active: locus YGR252W, strain gcn5, hits give low values 1.3 [resistant]
inactive: locus YAL013W, strain DEP1, hits give low values 1.01 | locus YAL021C, strain ccr4, hits give low values 0.993 | locus YAL026C, strain drs2, hits give low values 1.01 | locus YAL030W, strain snc1, hits give low values 1 | locus YBL061C, strain skt5, hits give low values 1 | locus YBR009C, strain hhf1, hits give low values 1 | locus YBR021W, strain FUR4, hits give low values 1.01 | locus YBR023C, strain chs3, hits give low values 0.984 | locus YBR171W, strain sec66, hits give low values 0.993 | locus YBR229C, strain ROT2, hits give low values 1.01 | locus YBR231C, strain swc5, hits give low values 0.981 | locus YBR279W, strain paf1, hits give low values 0.978 | locus YCL011C, strain gbp2, hits give low values 0.99 | locus YCL016C, strain dcc1, hits give low values 0.97 | locus YCL029C, strain bik1, hits give low values 1.03 | locus YCL061C, strain MRC1, hits give low values 0.985 | locus YCL069W, strain vba3, hits give low values 0.999 | locus YCR088W, strain abp1, hits give low values 0.985 | locus YDL005C, strain med2, hits give low values 0.991 | locus YDL035C, strain GPR1, hits give low values 1.03 | locus YDL040C, strain nat1, hits give low values 0.999 | locus YDL074C, strain BRE1, hits give low values 1.01 | locus YDL101C, strain DUN1, hits give low values 1 | locus YDL134C, strain PPH21, hits give low values 1.01 | locus YDL185W, strain tfp1, hits give low values 1.01 | locus YDL192W, strain arf1, hits give low values 1.02 | locus YDR001C, strain nth1, hits give low values 0.991 | locus YDR069C, strain doa4, hits give low values 1 | locus YDR101C, strain arx1, hits give low values 0.989 | locus YDR137W, strain rgp1, hits give low values 0.971 | locus YDR159W, strain sac3, hits give low values 1.01 | locus YDR162C, strain NBP2, hits give low values 1.02 | locus YDR195W, strain ref2 0.977 | locus YDR297W, strain sur2, hits give low values 0.99 | locus YDR318W, strain mcm21, hits give low values 1.05 | locus YDR334W, strain swr1, hits give low values 0.991 | locus YDR335W, strain msn5, hits give low values 0.995 | locus YDR388W, hits give low values 1.02 | locus YDR392W, strain spt3, hits give low values 0.91 | locus YDR502C, strain sam2, hits give low values 1.03 | locus YEL003W, strain gim4, hits give low values 1 | locus YEL037C, strain rad23, hits give low values 0.995 | locus YEL061C, strain CIN8 (second series), hits give low values 0.99 | locus YEL061C, strain CIN8, hits give low values 1.01 | locus YER015W, strain faa2, hits give low values 1.01 | locus YER016W, strain bim1, hits give low values 1 | locus YER110C, hits give low values 1.02 | locus YER111C, strain swi4, hits give low values 0.979 | locus YER155C, strain BEM2 (second series), hits give low values 0.998 | locus YER155C, strain BEM2, hits give low values 1.01 | locus YER167W, strain BCK2, hits give low values 1.02 | locus YFR010W, strain ubp6, hits give low values 1 | locus YGL078C, strain dbp3, hits give low values 1.02 | locus YGL086W, strain mad1, hits give low values 1.01 | locus YGL167C, strain pmr1, hits give low values 1 | locus YGL173C, strain kem1, hits give low values 1 | locus YGL227W, strain vid30, hits give low values 0.986 | locus YGL240W, strain doc1, hits give low values 0.988 | locus YGL248W, strain PDE1, hits give low values 0.999 | locus YGL253W, strain hxk2, hits give low values 1.01 | locus YGR078C, strain PAC10, hits give low values 1.03 | locus YGR135W, strain pre9, hits give low values 1.04 | locus YHR013C, strain ard1, hits give low values 0.971 | locus YHR027C, strain rpn1, hits give low values 0.998 | locus YHR030C, strain SLT2, hits give low values 1.01 and 0.95 | locus YHR079C, strain IRE1 (second series), hits give low values 1.02 | locus YHR079C, strain IRE1, hits give low values 0.956 | locus YHR094C, strain hxt1, hits give low values 1.02 | locus YHR129C, strain ARP1, hits give low values 1.01 | locus YHR142W, strain chs7, hits give low values 0.991 | locus YHR200W, strain rpn10, hits give low values 1.02 | locus YIL066C, strain RNR3, hits give low values 1.02 | locus YIL073C, strain SPO22, hits give low values 1.06 | locus YIL125W, strain kgd1, hits give low values 1.01 | locus YIR030C, strain dcg1, hits give low values 1.01 | locus YJL092W, strain hpr5, hits give low values 0.999 | locus YJL095W, strain BCK1 (second series), hits give low values 0.992 | locus YJL095W, strain BCK1, hits give low values 1.01 and 0.925 | locus YJL115W, strain asf1, hits give low values 0.991 | locus YJL129C, strain trk1, hits give low values 0.991 | locus YJL134W, strain LCB3, hits give low values 1.02 | locus YJL154C, strain vps35, hits give low values 0.998 | locus YJL164C, strain tpk1, hits give low values 0.988 | locus YJL166W, strain qcr8, hits give low values 0.984 | locus YJL168C, strain set2, hits give low values 1 | locus YJL187C, strain SWE1 (second series), hits give low values 1.01 | locus YJL187C, strain SWE1, hits give low values 1

Reference: PubChem BioAssay AID1159580 (chemical genetic matrix, 2015)
